# Data taken from PubChem BioAssay (Tox21).
# Inconclusive results are not listed. Entries that show only a call come without a potency. The source made the active and inactive calls. Unless noted, the call rests on the fitted dose curve; in most records, active means well fitted curve in the direction sought with a large enough effect in the repeat runs; inconclusive means weak or mixed curves; inactive means no such curve, though single readings can be large; an effect the other way counts as inactive or inconclusive.
# Key:
# [1] = qHTS assay for small molecule agonists of the p53 signaling pathway (AID 651631; calls by dose curve; further: nearly all actives have a fitted effect of over 15% in size; further: potency means the concentration at half of the fitted maximal effect)
# How it was run: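 Quantitative high-throughput format: 4,000 p53RE-bla HCT-116 cells/well, 5 h pre-incubation, 16 h compound exposure at 37 °C, 2 h room-temperature substrate step, fluorescence intensity measured.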
# [2] = qHTS assay for small molecule agonists of the p53 signaling pathway - cell viability (AID 651633; calls by dose curve;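 further: p53RE-bla HCT reporter cells with a stable beta-lactamase p53 reporter; series mostly up to about 83 µM; nearly all actives have a fitted effect of over 30% in size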)
# How it was run: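 p53RE-bla cells were treated with compound for 16 hours at 37 C. Cytotoxicity was then measured as CellTiter-Glo luminescence after 30 min at room temperature.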
# [3] = qHTS assay for small molecules that induce genotoxicity in human embryonic kidney cells expressing luciferase-tagged ATAD5 - cell viability (AID 651634; calls by dose curve; further: nearly all actives have a fitted effect of over 25% in size)
# How it was run: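 Seeding of 2,000 HEK293T ATAD5-luciferase cells per well preceded pin-tool compound transfer. Plates sat 15.5 hr at 37C under 5% CO2, then fluorescence was read after 30 min with CellTiter-Fluor.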
# [4] = qHTS assay for small molecule disruptors of the mitochondrial membrane potential - cell viability (AID 720634; calls by dose curve;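 further: human HepG2 liver cancer cells; series mostly up to about 83 µM; nearly all actives have a fitted effect of over 20% in size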)
# How it was run: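 Measuring cytotoxicity alongside mitochondrial potential, the screen quantified ATP by luminescence in HepG2 cells after 1 hr compound incubation and a 30 min room-temperature CellTiter-Glo step.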
# [5] = qHTS assay to test for compound auto fluorescence at 535 nm (green) in HepG2 cells (AID 720675)
# [6] = qHTS assay to test for compound auto fluorescence at 460 nm (blue) in HEK293 cells (AID 720678)
# How it was run: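 Triamterene serves as the blue fluorophore standard. Compound signal at 405/460 nm is read in HEK293 wells (2,000 cells, 10% dialyzed FBS) after overnight treatment at 37C.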
# [7] = qHTS assay to test for compound auto fluorescence at 590 nm (red) in HEK293 cells (AID 720679)
# How it was run: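 We plated HEK293 cells in 10% dialyzed FBS medium, let them adhere for 4-5 hr, then added 23 nL compound. Overnight at 37C and 5% CO2 preceded fluorescence measurement at 540/590nm.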
# [8] = qHTS assay to test for compound auto fluorescence at 590 nm (red) in HepG2 cells (AID 720674)
# How it was run: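 HepG2 cells, 2,000 per well in MEM with 10% FBS, attached overnight at 37 C, then got 23 nL compound or DMSO. After 1 hr at 37 C, 5% CO2, red fluorescence was read at 540/590 nm against Rose Bengal sodium as reference.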
# [9] = qHTS assay for small molecule disruptors of the mitochondrial membrane potential (AID 720635)
# How it was run: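 HepG2 cells exposed to compound 1 hr at 37C, then Mito-MPS dye 30 min. Ratio read of aggregate (540/590 nm) versus monomer (490/535 nm) fluorescence.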
# [10] = qHTS assay for small molecules that induce genotoxicity in human embryonic kidney cells expressing luciferase-tagged ATAD5 (AID 651632); further: nearly all actives have a fitted effect of over 15% in size
# How it was run: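 Reporter cells (HEK293T) express luciferase-tagged ATAD5, a protein that accumulates after DNA damage. Treat 16 hr at 37C/5% CO2, add Amplite, wait 30 min at RT, and read luminescence.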
Compound,Potency [1],Potency [2],Potency [3],outcome [4],outcome [5],outcome [6],outcome [7],outcome [8],Potency [9],Potency [10]
C=CCOCC(O)CO (stereo not given),inactive,inactive,inactive,inactive,inactive,inactive,inactive,–,–,–
Nc1ccn([C@@H]2O[C@H](CO)[C@@H](O)C2(F)F)c(=O)n1,106 nM (active),–,inactive,–,inactive,inactive,inactive,inactive,–,–
CC(C)NNC(=O)c1ccncc1,inactive,inactive,inactive,–,inactive,–,inactive,inactive,inactive,–
O=[N+]([O-])c1ccc(/C=N\O)o1,inactive,–,inactive,inactive,inactive,inactive,inactive,–,–,inactive
Cc1ncc(COP(=O)(O)O)c(C=O)c1O,–,inactive,inactive,inactive,inactive,inactive,inactive,inactive,inactive,inactive
CC(C)COC(=O)c1ccc(N)cc1,inactive,inactive,inactive,inactive,inactive,inactive,inactive,inactive,–,–
CC(C#N)(CCC(=O)O)N=NC(C)(C#N)CCC(=O)O (stereo not given),inactive,inactive,inactive,–,inactive,inactive,inactive,inactive,inactive,–
CC(COc1ccccc1)NN (stereo not given),inactive,inactive,inactive,inactive,inactive,inactive,inactive,inactive,inactive,–
CN1C(C)(C)CC(O)CC1(C)C,–,–,inactive,inactive,inactive,–,inactive,inactive,inactive,inactive
CCN1C=CN(C)C1C (stereo not given),–,inactive,inactive,–,inactive,inactive,inactive,–,–,inactive
NS(=O)(=O)Cc1noc2ccccc12,–,inactive,inactive,–,–,inactive,inactive,inactive,–,inactive
CCCCc1ccc2c(n1)[C@@H](c1ccc(OC)cc1C[C@H](C)C(=O)O)[C@H](C(=O)O)[C@H]2c1ccc2c(c1)OCO2,–,inactive,inactive,–,inactive,inactive,inactive,–,–,inactive
CC(CO)(CO)[N+](=O)[O-],–,inactive,inactive,inactive,inactive,inactive,inactive,inactive,–,inactive
COc1c(N2CCNC(C)C2)c(F)cc2c(=O)c(C(=O)O)cn(C3CC3)c12 (stereo not given),–,inactive,inactive,–,inactive,–,inactive,inactive,inactive,inactive
CN(C)[C@@H]1C(=O)C(C(=O)NCN2CCCC2)=C(O)[C@@]2(O)C(=O)C3=C(O)c4c(O)cccc4[C@@](C)(O)C3C[C@@H]12 (stereo not given in full),–,–,inactive,inactive,–,inactive,inactive,inactive,inactive,inactive
CN(C)CCN(C)CCN(C)C,–,inactive,inactive,inactive,inactive,inactive,inactive,–,–,inactive
CCCCCCCCCCCCCCC(=O)O,–,inactive,–,inactive,inactive,–,inactive,inactive,inactive,inactive
CCOC(=O)COc1cc(-n2ncc(C(F)(F)F)c(C)c2=O)c(F)cc1Cl,–,inactive,inactive,–,–,inactive,inactive,inactive,–,inactive
CCCCOCCOC(=O)COc1cc(Cl)c(Cl)cc1Cl,–,inactive,inactive,–,inactive,inactive,inactive,inactive,–,inactive
Cc1ccc(C(=O)c2ccccc2)cc1,–,inactive,inactive,inactive,inactive,inactive,inactive,–,–,inactive
CCN[C@H]1C[C@H](C)S(=O)(=O)c2sc(S(N)(=O)=O)cc21,–,–,inactive,inactive,inactive,inactive,inactive,inactive,inactive,inactive
